# A selection: hits, their analogues and other compounds. The true share with any hit is near 27%.
# CYP2C19 inh: human CYP2C19 inhibition; CYP2C19 Supersomes, luciferin-H EGE luminescence, 30 min; inhibition, % at 5 µM; P33261; hit rate 21% among 96,000; AID 778;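 active = CYP2C19 inhibition above a set limit at 5 µM in the primary screen, cut at about 50% in these data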;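 also: plate controls were negative control wells for no effect and 2.5 mM tranylcypromine positive control for full effect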
# EphB4 antag: EphB4-ephrin-B2 interaction antagonism; inhibition, % at 7 µM; AID 720; EphB4 LBD / TNYL-RAW-Alexa532 peptide, fluorescence polarization; P54760; hit rate 0.15% among 97,000;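 active = inhibition above the screen-wide mean inhibition plus 3 SD, cut at about 15% in these data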;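 also: 0% = DMSO wells and 100% = excess unlabeled TNYL-RAW peptide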
# CYP2C9 act: CYP2C9 (human) activation. AID 1024. recombinant CYP2C9, luciferin-H conversion, luminescence; active compounds read high; factor 1 = untreated enzyme, 0 = blocked. hit rate 1.4% among 96,000. P11712. activation factor at 5 µM;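 active = activation factor of 2 or more for CYP2C9 at a 5 µM dose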;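 also: 0 = sulfaphenazole-blocked wells and 1 = vehicle-only wells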
# Target sequence (P11712 whole entry, looked up): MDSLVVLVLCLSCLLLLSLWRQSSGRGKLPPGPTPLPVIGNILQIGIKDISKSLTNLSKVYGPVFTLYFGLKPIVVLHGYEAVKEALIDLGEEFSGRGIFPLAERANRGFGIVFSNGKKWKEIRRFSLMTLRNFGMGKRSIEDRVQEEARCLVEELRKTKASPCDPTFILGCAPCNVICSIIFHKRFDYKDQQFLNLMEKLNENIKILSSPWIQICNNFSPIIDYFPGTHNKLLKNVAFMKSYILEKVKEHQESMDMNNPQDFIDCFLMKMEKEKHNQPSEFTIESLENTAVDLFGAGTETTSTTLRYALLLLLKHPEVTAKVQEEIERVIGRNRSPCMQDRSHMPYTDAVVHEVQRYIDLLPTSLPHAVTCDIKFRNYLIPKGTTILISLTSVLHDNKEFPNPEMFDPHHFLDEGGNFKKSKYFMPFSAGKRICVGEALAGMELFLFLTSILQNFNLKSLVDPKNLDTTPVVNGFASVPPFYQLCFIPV
# CYP2C19 act: increases human CYP2C19 enzyme activity; P33261; recombinant CYP2C19, luciferin-H EGE luminescence; active compounds read high; 0 = fully inhibited enzyme, 1 = untreated enzyme; activation factor at 5 µM; 96,000 tested, under 10 active; AID 1025;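 active = activation factor of at least 2 at 5 µM in the primary screen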;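 also: 0 = wells with 2.5 mM tranylcypromine and 1 = vehicle-only wells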
# CYP2C9 inhib: blocks human cytochrome P450 2C9 | inhibition, % at 5 µM | AID 777 | hit rate 20% among 96,000 | CYP2C9 Supersomes, luciferin-H conversion, luminescence;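 active = blocking of liver enzyme CYP2C9 beyond about 50% at 5 µM, limit read from the data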
# * = called active by the depositor; x = not tested or not shown.
SMILES,CYP2C19 inh,EphB4 antag,CYP2C9 act,CYP2C19 act,CYP2C9 inhib
CCNc1nnc(-c2ccncc2)s1,71.2*,-1.1,0.8,0.3,23.1
N#CC1=C(N)NC(SCc2ccc(Cl)cc2)=C(C#N)C12CCCCC2,100.0*,-3.3,0,0,100.1*
O=C(Cc1c(F)cccc1Cl)NCCCn1ccnc1,91.7*,-8.9,0.2,0.1,78.8*
Cc1cc(C)nc(SCC(=O)Oc2ccc3oc(=O)cc(C)c3c2)n1,-0.5,-10.7,2.5*,1,-152.3
O=C(CSc1nc2ccccc2s1)CSc1nc2ccccc2s1,-0.9,0.1,0.7,1,31.8
CCOC(=O)N1CCN(C(=O)c2oc3ccc(S(=O)(=O)N4CC(C)CC(C)C4)cc3c2C)CC1 (stereo not drawn),60.8*,4.3,0.5,0.4,51.3*
N[C@@H](Cc1ccccc1)c1nnc(SCc2ccccc2F)o1,x,-5.8,x,x,x
Cc1noc(NS(=O)(=O)c2ccc(NC(=O)c3cnc4scc(C)n4c3=O)cc2)c1C,-10.1,x,0.9,1.1,8.7
CC1CN(CCCOc2ccccc2[N+](=O)[O-])CC(C)O1 (stereo not drawn),42.2,-10.8,0.7,0.6,32.2
CCOC(=O)c1cnc2c(C(=O)OC)cccc2c1NCc1ccco1,23.9,-3.3,0.5,0.8,54.5*
O=C(NCc1ccccn1)c1ccc(/C=N/O)nc1,1.2,0.2,1,1,-3.7
COc1cccc(CN(C)C(=O)c2ccc3nccnc3c2)c1,78.2*,1.1,0.9,0.2,11.6
Cn1c(=O)c2c(ncn2CC(=O)OCC(=O)NC2CCCc3ccccc32)n(C)c1=O (stereo not drawn),-1.5,-10.5,0.9,1,8.2
CS(=O)(=O)N1CCC(C(=O)NCc2ccco2)CC1,-18.6,-11.1,1.2,1.2,-20.4
O=C(Nc1ccc(N2CCOCC2)c(Cl)c1)c1cc2ccccc2o1,x,-1.8,x,x,x
O=C(NCc1ccccc1)c1ccc(COCC(F)(F)F)o1,85.2*,-5.3,0.7,0.1,25.9
COc1cc(C(=O)Nc2sc3c(c2C(=O)NCc2ccco2)CCCC3)cc(OC)c1OC,61.1*,-1.7,0.2,0.4,76.4*
CCOC(=O)N1CCN(C(=O)c2ccc(CS(=O)(=O)c3ccc(OC)cc3)o2)CC1,-10.3,x,0.3,1.1,70.8*
CC(=O)Nc1ccc(S(=O)(=O)NNC(=O)COc2ccc(C(C)(C)C)cc2)cc1,12.5,-4.2,1.1,0.9,-8.7
COc1cc(C(=O)N(Cc2cc3ccccc3[nH]c2=O)CC2CCCO2)cc(OC)c1OC (stereo not drawn),12.1,x,0.7,0.9,30.1
COc1ccc(NC(=O)c2cc3nc(-c4ccccc4)cc(-c4ccccc4)n3n2)c(OC)c1,36.0,-1.7,0.2,0.6,76.6*
O=C(CSc1ccc2nnc(-c3ccncc3)n2n1)Nc1ccc2c(c1)OCCO2,6.0,0.1,0.4,0.9,56.5*
O=C(NC1CCCCC1)N(Cc1nc2ccccc2c(=O)[nH]1)C1CCCCC1,8.3,-11.0,0.9,0.9,11.0
Cc1nnc(SCCC(C)C)[nH]c1=O,4.2,-4.6,0.8,1,21.9
CCOC(=O)N1CCN(c2nc(SC)nc3sc4c(c23)CC(C)(C)OC4)CC1,87.0*,x,0.2,0.1,81.4*
SMILES,CYP2C19 inh,EphB4 antag,CYP2C9 act,CYP2C19 act,CYP2C9 inhib
Cc1cc2c3c(c1C)C1(C(=O)N3C(C)(C)CC2C)C(C#N)=C(N)Oc2cc(O)ccc21 (stereo not drawn),-5.7,1.9,1,1.1,0.3
NC(=O)c1ccc(C(F)(F)F)n(Cc2cccc(Cl)c2)c1=O,55.6*,-11.3,0.7,0.4,25.1
CCN(Cc1cc2ccccc2[nH]c1=O)S(=O)(=O)c1ccccc1,81.2*,-0.5,0.4,0.2,59.4*
CCOc1ccc(C(=O)CCc2nc3ccccc3s2)cc1,56.4*,-3.5,0.1,0.4,90.7*
N=c1sccn1CC(=O)Nc1ccc2c(c1)CCC2,4.8,-8.1,1,1,-0.9
CCOC(=O)c1ccc(NC(=O)C(CC)CC)cc1,54.7*,-1.2,0.9,0.5,9.6
COc1ccccc1Cc1noc(-c2cc(Cl)ccc2OC)n1,47.5,-3.3,2.3*,0.5,-133.7
CCOC(=O)N1CCC(N2C(=O)c3ccccc3C2Nc2ccc(C)cc2)CC1 (stereo not drawn),47.5,4.0,0.5,0.5,48.0
CCOC(=O)c1[nH]c2ccc(Br)cc2c1NC(=O)CCN1CCC(C(=O)OCC)CC1,76.4*,1.7,0.5,0.2,49.4
O=S(=O)(N1CCCCC1)n1nnc2ccccc21,82.1*,6.3,1.2,0.2,-16.0
C=CCN(C(=O)CCC(=O)Nc1cc(C)on1)C(C(=O)NC1CCCC1)c1cccnc1 (stereo not drawn),44.8,5.2,0.3,0.6,67.8*

# Compound activity from PubChem.
